In PMC4336329 (PLoS ONE, 2015):
The campaign covered roughly 310,000 compounds. About 14,000 (4.5%) showed an effect of 50% or more. The effect is printed as a negative number. The full list was thinned out, with strong results kept by preference.

The compounds below were run against human ether-à-go-go-related gene (hERG) potassium channel (human, UniProt Q12809) (assay: primary screen, population patch clamp on CHO cells stably expressing hERG; higher = less effect of the substance).
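Note: peak tail current of the secondary pulse compared with the same well before compound.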

Sequence of human ether-à-go-go-related gene (hERG) potassium channel (Q12809 whole entry, looked up): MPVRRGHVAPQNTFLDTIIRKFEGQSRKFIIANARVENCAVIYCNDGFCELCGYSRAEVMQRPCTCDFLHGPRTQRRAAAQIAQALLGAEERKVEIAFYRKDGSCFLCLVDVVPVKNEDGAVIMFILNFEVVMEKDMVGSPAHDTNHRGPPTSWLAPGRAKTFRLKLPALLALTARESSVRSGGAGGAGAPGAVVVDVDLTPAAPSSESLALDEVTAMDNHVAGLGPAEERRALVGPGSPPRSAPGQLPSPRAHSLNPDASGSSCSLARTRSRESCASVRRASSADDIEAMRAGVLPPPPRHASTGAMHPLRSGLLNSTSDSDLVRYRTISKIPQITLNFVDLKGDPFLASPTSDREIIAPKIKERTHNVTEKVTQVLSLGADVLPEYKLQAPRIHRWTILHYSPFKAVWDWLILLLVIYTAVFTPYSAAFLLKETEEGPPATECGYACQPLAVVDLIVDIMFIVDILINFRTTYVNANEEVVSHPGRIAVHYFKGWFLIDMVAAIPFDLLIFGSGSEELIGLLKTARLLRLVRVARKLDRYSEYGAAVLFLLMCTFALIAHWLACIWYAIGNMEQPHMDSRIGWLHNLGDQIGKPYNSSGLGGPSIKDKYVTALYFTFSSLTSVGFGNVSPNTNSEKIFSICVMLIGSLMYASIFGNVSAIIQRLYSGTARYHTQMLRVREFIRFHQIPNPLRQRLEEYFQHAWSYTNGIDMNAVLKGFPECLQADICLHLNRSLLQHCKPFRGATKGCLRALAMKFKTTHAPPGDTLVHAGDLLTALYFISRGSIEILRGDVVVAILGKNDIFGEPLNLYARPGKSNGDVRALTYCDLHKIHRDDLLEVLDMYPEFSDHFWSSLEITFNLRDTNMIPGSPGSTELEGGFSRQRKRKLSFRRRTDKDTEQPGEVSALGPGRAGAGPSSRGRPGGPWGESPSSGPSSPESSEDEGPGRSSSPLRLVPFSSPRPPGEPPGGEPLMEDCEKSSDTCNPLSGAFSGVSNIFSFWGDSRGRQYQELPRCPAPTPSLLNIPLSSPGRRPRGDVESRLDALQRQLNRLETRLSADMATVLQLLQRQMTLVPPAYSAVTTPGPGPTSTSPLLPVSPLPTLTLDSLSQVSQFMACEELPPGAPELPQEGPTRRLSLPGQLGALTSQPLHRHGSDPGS

| Compound | hERG current change (%, negative = inhibition) at 10uM [%] |
| --- | --- |
| CC(C)C(=O)OCC(=O)Nc1ccc(N=Nc2ccccc2)cc1 | 4.2 |
| COc1ccc(CCNC(=O)C2CC3Cn4c(nc5cc(C)c(C)cc54)C3N2C)cc1 (centres unmarked) | -31.4 |
| O=CN1CCN(CC(O)Cn2c3ccccc3c3ccccc32)CC1 (centres unmarked) | -23.6 |
| COc1ccccc1NC(=O)CSc1nc2ccccc2c(=O)n1C | 12.1 |
| COc1ccc(NC(=O)CNC(=O)Cn2ccc3ccccc3c2=O)c(OC)c1 | 15 |
| CCC(=NCc1ccccc1)C1=C(O)C(C(=O)OC)C(C)(C)CC1=O (centres unmarked) | -17 |
| Cc1cc(OC(C)C(=O)Nc2cccnc2)ccc1Cl (centres unmarked) | 2.05 |
| CC(Sc1nnc(Cc2cccs2)n1C1CCCCC1)C(=O)NCc1ccco1 (centres unmarked) | -5.59 |
| COc1cccc(-n2nc(C(=O)O)c3ccccc3c2=O)c1 | 6.72 |
| CN(CC1CCOCC1)C(=O)c1ccc2nc(Cc3cccc(Cl)c3)oc2c1 | -69.7 |
| CCOC(=O)c1ccc(NC(=S)N(CCCN2CCCC(C)C2)Cc2cccs2)cc1 (centres unmarked) | -76.3 |
| Cc1ccc(Cn2c(C3CCCN3c3nc(C)cs3)nc3cc(C(F)(F)F)ccc32)cc1 (centres unmarked) | 0.159 |
| O=C(CCl)Nc1cc(S(=O)(=O)N2CCCCCC2)ccc1Cl | -22.9 |
| O=C(CCN1CCN(C/C=C/c2ccccc2)CC1)Nc1ccccc1 | -74.9 |
| CCN1CCN(C(=O)c2ccccc2N(Cc2ccccc2)S(=O)(=O)c2ccc(C)cc2)CC1 | -53.2 |
| O=C(NC1CCCN(C2Cc3ccccc3C2)C1)c1ccc(F)cc1Cl (centres unmarked) | -71.1 |
| Cc1nonc1OCC(C)(COc1nonc1C)NC(=O)c1ccccc1 | -6.59 |
| CCOc1ccc2nc(C)cc(Nc3ccc(N4CCOCC4)cc3)c2c1.Cl | -73 |
| Cc1ccc(N2CC(C)Cn3c2nc2c3c(=O)[nH]c(=O)n2C)cc1C (centres unmarked) | -10.9 |
| CCNc1c2c(nc3ccccc13)CC(C)(C)CC2=O.O=C(O)C(=O)O | -69.9 |
| CCOc1ccc(CCNC(=O)CSc2cc(=O)n(C)c3ccc(Cl)cc23)cc1OCC | -21.4 |
| O=C(Nc1cccc2ccccc12)c1cnsn1 | 5.58 |

| Compound | hERG current change (%, negative = inhibition) at 10uM [%] |
| --- | --- |
| CCOC(=O)c1cc2c(=O)n3ccccc3nc2n(CCOC)c1=NC(=O)c1c(-c2c(F)cccc2Cl)noc1C | 2 |
| C=CCc1cccc2cc(C(=O)NC)c(=O)oc12 | -5.8 |
| Cc1cccc2c1-c1sc(C(=O)N3CCCCC3)cc1CO2 | -18.6 |
| CN=c1sc2ccccc2n1CC(O)COc1ccccc1 (centres unmarked) | -57.5 |
| COC(=O)CC1=C(C(=O)OC)C2(C(=O)N(C)c3ccccc32)C(C#N)=C(N)O1 (centres unmarked) | 14.7 |
| OCCCNc1ncnc2oc(-c3ccccc3)c(-c3ccccc3)c12 | -13.2 |
| Cc1nc2ncnn2c(C)c1CCC(=O)N1CCN(c2ccccn2)CC1 | -33.3 |
| CCCCOc1ccc(NS(=O)(=O)c2ccc(-n3cnnn3)cc2)cc1 | -3.42 |
| COc1ccc(/C=N/n2cnc3c(sc(=S)n3-c3ccccc3)c2=O)cc1 | 13.4 |
| FC(F)(F)C1=CC(c2ccc(Cl)cc2)=NCCN1 | -16.1 |
| Brc1ccc(CN2CCCCCC2)cc1 | -30.3 |
| CC(C)(C)OC(=O)N1CCC(CC2CC(c3ccccc3)=NO2)(C(=O)NCc2ccccc2)CC1 (centres unmarked) | -18.3 |
| CC(=O)c1cccc(OCc2cc(C(=O)NC(C)Cc3cccnc3)no2)c1 (centres unmarked) | -6.23 |
| CCCCc1cc(=O)oc2c(C)c(OCC(=O)N3CCC(C(N)=O)CC3)ccc12 | -16.7 |
| CCc1ccc(-c2cc(C(=O)NCc3ccco3)c3ccccc3n2)s1 | -9.4 |
| CC(C)(C)NS(=O)(=O)c1cc(C(=O)Nc2sccc2C#N)ccc1Cl | 4.98 |
| Cc1cc(S(=O)(=O)Nc2ccc(C(=O)NCC(c3ccco3)N3CCCCC3)cc2)ccc1F (centres unmarked) | -41.2 |
| COc1ccc(C2NC(=O)CCC2[N+](=O)[O-])c(OC)c1OC (centres unmarked) | 12.2 |
| O=C(NCc1ccc(OC(F)(F)F)cc1)C1CC2Cn3c(nc4ccccc43)C2N1c1ccccc1 (centres unmarked) | -61.3 |
| CC(C)c1ccc(CN2CCC(Oc3ccc(C(=O)N4CCCC4)cc3)CC2)cc1 | -71.6 |
| COc1ccc(NC(=O)C(CCSC)N2C(=O)c3ccccc3C2=O)cc1 (centres unmarked) | -10.3 |
| O=C(O)CCCC(=O)Nc1nc2n(n1)C(c1ccc(F)cc1)CC(c1ccc(Cl)cc1)N2 (centres unmarked) | -0.46 |

| Compound | hERG current change (%, negative = inhibition) at 10uM [%] |
| --- | --- |
| COc1ccc(/C=C/C(=O)c2ccccc2O)cc1CN1CCOCC1 | -17.7 |
| COc1ccc(-c2coc3c(CN4CCCCC4C)c(O)ccc3c2=O)cc1 (centres unmarked) | -39.4 |
| CC1CCN(CCCNC(=O)c2ccc(CS(=O)(=O)Cc3ccc(Cl)cc3)o2)CC1 | -44 |
| COc1ccc(CN2CCN(S(=O)(=O)c3ccccc3)CC2)c(OC)c1OC | 3.14 |
| CCc1cc(C(=O)N2CCCC(C(=O)c3cccc(OC(C)C)c3)C2)n(C)n1 (centres unmarked) | -6.49 |
| COc1ccc(CCNC(=O)CSc2ccc(Br)cc2)cc1OC | 23 |
| O=C(Nc1ccc2c(c1)CCC2)c1ccccc1Br | -12.9 |
| CC1CCCN(CCOc2ccc3ccccc3c2Br)C1.O=C(O)C(=O)O (centres unmarked) | -69 |
| COc1ccc(N2CCN(C(CNS(=O)(=O)c3cc(F)ccc3F)c3cccnc3)CC2)cc1 (centres unmarked) | -69 |
| COc1ccc(C(=O)N2CCC(C(=O)N3CCN(c4ccccc4)CC3)CC2)cc1 | -48.7 |
| CC(NC(=O)/C=C/c1ccco1)c1nc2ccccc2n1Cc1ccccc1F (centres unmarked) | 0.704 |
| CCN1CCN(CC(=O)Nc2sc3c(c2C#N)CCC(C)C3)CC1 (centres unmarked) | -51.7 |
| COc1ccc(-c2csc(NC(=O)C3CC(=O)N(Cc4ccco4)C3)n2)cc1 (centres unmarked) | -70.4 |
| Cc1ccc(S(=O)(=O)NCc2ccc(C(=O)NCCCN3CCN(C)CC3)cc2)cc1 | 19.3 |
| CC(=O)C12CCCCC1CC1C3CC(C)C4(O)CC(=O)CCC4(C)C3CCC12C (centres unmarked) | 21.8 |
| Cc1cc(C)c2c(-n3cccc3)c(C(=O)NNS(=O)(=O)c3ccc(Cl)cc3)sc2n1 | 0.175 |
| O=C(CSc1nnc2c(n1)[nH]c1ccc(F)cc12)Nc1ccccc1F | 19.5 |
| Cc1cc(C)cc(N(CC(=O)NCC2CCCO2)C(=O)CCC(=O)Nc2nccs2)c1 (centres unmarked) | 12.8 |
| CC1(C)Cc2cccc(OCC(=O)NCc3ccccc3F)c2O1 | -5.79 |
| O=C(/C=C/c1cccc([N+](=O)[O-])c1)NCCc1ccc(F)cc1 | -21.8 |
| CCC(=O)/C=C1\Sc2ccc(OC)cc2N1CCO | -0.298 |
| Cc1ccc(-n2ncc(C(=O)O)c2C2CCN(C(=O)OC(C)(C)C)CC2)cc1 | -3.86 |

| Compound | hERG current change (%, negative = inhibition) at 10uM [%] |
| --- | --- |
| CCOC(=O)c1c(NC(C)=O)sc2c1CCN(Cc1ccccc1)C2.Cl | -20.5 |
| Cc1cc(NC(=O)C(C)SCC(=O)OCC(=O)N(Cc2ccccc2)C(C)(C)C)no1 (centres unmarked) | -35.4 |
| OC(COCc1cccs1)CN1CCN(c2ccccn2)CC1 (centres unmarked) | -52.5 |
| Cl.O=C1CSC(c2cn(-c3ccccc3)nc2-c2ccc3c(c2)OCCO3)N1CCN1CCOCC1 (centres unmarked) | -21.2 |
| Br.COc1cccc(C(=O)CN2C3=NCCCN3c3ccccc32)c1 | -68.1 |
| COc1ccc(-c2nnc(SCC(N)=O)n2N)cc1 | 6.29 |
| Cc1ccc(-n2nnnc2-c2ccco2)cc1 | -2.37 |
| O=C1C=C(NCc2ccco2)CCC1 | 16.7 |
| COc1cccc(N=C2SC(C(=O)Nc3ccc(F)cc3)CC(=O)N2C)c1 (centres unmarked) | -11 |
| Cc1ccc(-n2c(O)c(C=N)c(=O)n(-c3ccc(C)cc3)c2=O)cc1 | -8.85 |
| O=C(NCc1cccnc1)c1cc(-c2ccco2)on1 | 8.02 |
| CCOC(=O)c1sc(NC(=O)c2ccco2)nc1C | 13.3 |
| CCOc1cc(C)c(Cl)cc1S(=O)(=O)n1nnc2ccccc21 | 6.52 |
| CN1CCN(S(=O)(=O)c2ccc(Nc3cccc(Cl)c3)c([N+](=O)[O-])c2)CC1 | -20.7 |
| Cc1ccc(C(C)C)c(OCC(=O)Nc2ccc3c(c2)nc(CN2CCCC2)n3C)c1 | -76.2 |
| N=c1c2c(ncn1Cc1ccco1)Oc1cc(O)ccc1C2c1ccccc1 (centres unmarked) | -74.1 |
| COc1ccc(CC2(CO)CCN(Cc3ccncc3)CC2)cc1 | -21.2 |
| O=C(Nc1ccc2c(c1)OCO2)c1cc(-c2ccncc2)nc2ccccc12 | -3.22 |
| CC(C)c1cc(CN2CCN(C3CCCC3)C(CCO)C2)[nH]n1 (centres unmarked) | -5.93 |
| C=CCNC(=O)C(C(=O)OCC)C1CCCCC1 (centres unmarked) | -53.3 |
